The structures appear in SMILES notation. Values joined by “and” are separate entries in the source; they are usually repeats but may differ in a detail not shown here. Equal values may be shown once. Compounds without any hit were thinned out: in the full panel of roughly 83,000, 20% have a hit.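 The endpoint reported here, percent growth, reads 100 for growth as untreated, 0 for no net growth and -100 for all cells dead.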 Active and inactive are the calls of the source. Rule for the calls: active = growth percent below 10; inactive = the rest.

The subject of the assay is A549/ATCC NSCLC. The experiment in a line: NCI-60 one-dose screen, 48 h (100 = growth as untreated, 0 = no growth, -100 = all killed). The conditions noted are these: 10 µM unless noted.
`O=C(O)C1C2CCC1C(O)C2` (centres undefined): the growth is 102% (inactive) and 100% (inactive).
Take `CC1=C2[C@@H](CC1)[C@]1(C)O[C@@](C3CC3)(C[C@H]1OC(=O)CO)[C@H]2OC(=O)/C=C/c1ccccc1`: the growth was 79% (inactive).
Consider `CON1CCC[C@]2(C)[C@H]3CC[C@@H]4[C@H]5[C@@H](O)C(C)(C)CC[C@]5(CO)CC[C@@]4(C)[C@]3(C)CC[C@H]2C1(C)C`, for which the growth was 94.2% (inactive).
As for `O=C(Nc1ccccc1C(=O)N/N=C(\c1ccccc1)c1ccccn1)c1ccccc1`, the growth was 9.7% (active).
With `CNC(=O)c1cc(Oc2ccc3nc(NC(=O)Nc4ccc(C(F)(F)F)cc4)sc3c2)ccn1`, the growth was 1.79% (active).
In the case of `COc1cc(CO)cc2cc3ccccc3nc12`, the growth is 104% (inactive).
Consider `Cc1ccc(S(=O)(=O)OC[C@@]2(C)CC[C@]3(C)CC[C@]4(C)C(=CC[C@@H]5[C@@]6(C)CCCNC(C)(C)[C@@H]6CC[C@]54C)[C@@H]3C2)cc1`, for which the growth was -75.9% (active).
For `O=C1C(c2c[nH]c3ccccc23)=C(c2coc3cc(Br)ccc23)C(=O)N1O`, the growth was 98.4% (inactive).
On to `Cc1ccc(Cc2cnc(NC(=O)c3cc(C)oc3C)s2)cc1`, for which the growth is 55% (inactive).
Consider `CN(Cc1ccccc1)c1nc(Cl)c(C2CC(c3ccc4c(c3)OCO4)=NN2c2cc(Cl)cc(Cl)c2)s1` (centres undefined), for which the growth is 90.7% (inactive).
On to `COc1ccc(/C=C/C(=O)c2cc3c(N)c(C(=O)Nc4ccccc4Cl)sc3nc2C)cc1`, for which the growth was 33.8% (inactive).
Under `COc1ccc(/C=N/NC(=O)CN2CCN(c3cc4c(cc3F)c(=O)c(C(=O)O)cn4C3CC3)CC2)cc1O` stands 99.5% (inactive).
As to `COc1ccc(-c2csc(NC(=O)CN3CCN(CCO)CC3)n2)cc1NS(=O)(=O)c1cccc2c(N(C)C)cccc12`, the growth is 75.7% (inactive).
On to `COc1cccc(NC(=O)c2sc3nc(C)c(C(O)c4ccccc4)cc3c2N)c1` (centres undefined), for which the growth is 22.4% (inactive).
The result for `COc1ccc(N2CCN(S(=O)(=O)c3oc(-c4ccccc4)nc3C#N)CC2)cc1` reads 99.4% (inactive).
For `O=S(=O)(O)c1ccc(N=Nc2ccc(N=Nc3cccc4ccccc34)c(S(=O)(=O)O)c2)cc1`, the growth is 109% (inactive).
The result for `O=C1/C(=C/c2ccc(F)c(F)c2)CN(C(=O)C(Cl)Cl)C/C1=C\c1ccc(F)c(F)c1` reads -52.1% (active).
In the case of `O=S(=O)(Nc1cc(Sc2cccc3cccnc23)c(O)c2ccccc12)c1ccc(F)cc1`, the growth is 11.9% (inactive).
With `COc1cc(Cl)cc(-c2nn(C(=O)NS(=O)(=O)c3ccc(Cl)cc3)cc2-c2ccncc2)c1`, the growth was 65.1% (inactive).
`CCN1CCN(CC(=O)Nc2nc3ccc(NCc4ccc(C)cc4)cc3s2)CC1`: the growth was 73.4% (inactive).
The result for `COc1cc(-c2nc(SCCC(C)C)nc(Nc3ccc(F)cc3)c2C#N)cc(OC)c1OC` reads 28.3% (inactive).
Turning to `O=C(/C=C/c1ccc([N+](=O)[O-])cc1)c1ccccc1`, the growth was 83.3% (inactive).
The result for `COc1cc(-c2nn(-c3cccc(NC(=O)CCN4CCN(C)CC4)c3)cc2-c2ccncc2)ccc1Cl` reads 30.7% (inactive); that for `N#CC(Cc1cccc2ccccc12)c1cc2ccccc2[nH]1` (centres undefined), 89.5% (inactive).
`C#CCOCC1CN(C)C(=O)O1` (centres undefined): the growth is 93.7% (inactive).
Take `Cc1ccc(/C=C/c2c(C(=O)/C=C/c3ccccc3)c(C)nc3ccccc23)cc1`: the growth was 30.8% (inactive).
Turning to `Cc1ccc(-c2nc(C#N)c(S(=O)(=O)N(C)C)o2)cc1`, the growth is 102% (inactive).
Under `O=C(Nc1ncc(Cc2cccc(C(F)(F)F)c2)s1)c1ccc(-n2cnnn2)cc1` stands 34.4% (inactive).
In the case of `COc1c(F)cc(-n2c(C(=O)N3CC(F)C3)cc3cccnc32)cc1F`, the growth is 113% (inactive).
In the case of `N=C1/C(=C2\NC3C=CC=CC3S2)C(c2ccc(Cl)cc2)C2C(=O)N(c3ccccc3)C(=S)N12` (centres undefined), the growth was 100% (inactive).
`COc1ccc(Cl)cc1Nc1nc(C(F)(F)F)ccc1C(=O)N/N=C/c1ccc(N(C)C)cc1`: the growth was 97% (inactive).
For `Cc1ccc(NC(=O)c2ccc(CN3CCN(C)CC3)cc2)cc1Nc1nccc(-c2cccnc2)n1`, the growth is 96.2% (inactive) and 62.2% (inactive).
The result for `C=C1C(=O)O[C@H]2[C@H]1CC/C(COC(=O)NCCCCNC(=O)OC/C1=C/CC[C@@]3(C)O[C@H]3[C@H]3OC(=O)C(=C)[C@@H]3CC1)=C\CC[C@@]1(C)O[C@@H]21` reads 94.9% (inactive); that for `C[C@@H]1O[C@@H](O[C@H]2[C@@H](OC(=O)[C@]34CCC(C)(C)C[C@H]3C3=CC[C@@H]5[C@@]6(C)C[C@H](O)[C@H](O[C@@H]7O[C@H](CO)[C@@H](O)[C@H](O)[C@H]7O)[C@@](C)(CO)[C@@H]6CC[C@@]5(C)[C@]3(C)C[C@H]4O)OC[C@@H](O)[C@@H]2O)[C@H](O)[C@H](O[C@@H]2OC[C@@H](O)[C@H](O[C@@H]3OC[C@](O)(CO)[C@H]3O[C@@H]3OC[C@@H](O)[C@H](O)[C@H]3O)[C@H]2O)[C@H]1O[C@@H]1OC[C@](O)(CO)[C@H]1O`, 50.2% (inactive).

These data come from PubChem BioAssay (NCI).
